Assay results taken from PubChem BioAssay (EPA / NIEHS).
Inconclusive results are not listed. Active and inactive are the calls of the source. The calls were made as follows, unless noted: active = hit-call score of the fitted dose curve at least 0.9, where 1 is the maximum; inactive = score below 0.9.

Experiments:
[1] = CCTE_Deisenroth_5AR_NBTE_donor: CCTE's 5alpha-reductase NanoBRET Target Engagement Assay […], Deisenroth Lab (AID 2284319); settings: actives raise or lower the signal
Outline: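 Donor NanoLuc luminescence at 460-20 nm is the read-out, serving artifact detection. Transiently expressed SRD5A2-NanoLuc in HEK293T; 5 h total chemical exposure, testosterone tracer added for the final 2 h; fitting bidirectional relative to DMSO baseline.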

[2] = CCTE_Deisenroth_5AR_NBTE_acceptor: CCTE's 5alpha-reductase NanoBRET Target Engagement Assay - Autofluorescence Screen, Deisenroth Lab (AID 2284321); settings: actives raise or lower the signal;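 also: compound fluorescence in the acceptor channel under 460 nm excitation flags autofluorescence artifacts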
Outline: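 Autofluorescence check: ToxCast chemicals, nominal 100 uM, excitation 460 nm, n=3 runs. Acceptor fluorescence endpoint, bidirectional fit relative to DMSO. Parent assay in HEK293T, 5 h post-dose.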

SRD5A2 (gene 6716) = test: CCTE_Deisenroth_5AR_NBTE_ratio: CCTE's 5alpha-reductase NanoBRET Target Engagement Assay - Ratio, Deisenroth Lab (AID 2284322); settings: actives raise or lower the signal
Outline: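 Reverse-transfect HEK293T with pNLF1-C-SRD5A2, express 20 h. Pre-incubate cells with chemical 3 h (8-point series, 10 nM - 29.9 uM, duplicate). Add testosterone tracer, 2 h more. Add substrate/inhibitor, read donor and acceptor emission.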

IYD (gene 389434) = test: CCTE_GLTED_hIYD: CCTE's human Iodotyrosine Deiodinase (xIYD) Inhibition Assay, Great Lakes Toxicology and Ecology Division (GLTED) Lab (AID 2284317; active = hit-call score of the fitted dose curve at least 0.9, where 1 is the maximum;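 also: cell-free human IYD enzyme made in baculovirus insect cells; iodide freed from monoiodotyrosine measured by cerium arsenite color change at 420 nm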)
Outline: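 First, recombinant human IYD (baculovirus-insect cells), MIT and chemical incubated 3 h. Next, iodide isolated on Dowex. Finally, Sandell-Kolthoff rate read at 420 nm, with platewise normalization to MNT and solvent controls.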

[3] = IUF_NPC2-5_cell_number_120hr: Cell Number Assessment at 120 hours in the Leibniz Research Institute for Environmental Medicine (IUF) Neural Progenitor Cell Migration and Differentiation Assay (NPC2-5) (AID 2284308);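 also: count of Hoechst-stained nuclei in migration zone around plated human neural progenitor spheres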
Outline: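 Hoechst-stained nuclei within the migration area were counted by automated high content imaging after 120 h. Single hNPC spheres differentiated on poly-D-lysine/laminin in DMEM/F12 (3:1) with 1% N2, compound present throughout, DMSO ≤0.1%.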

[4] = IUF_NPC2-5_viability_120hr: Viability Assessment at 120 hours in the Leibniz Research Institute for Environmental Medicine (IUF) Neural Progenitor Cell Migration and Differentiation Assay (NPC2-5) (AID 2284312)
Outline: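 Alamar blue resorufin fluorescence read after 5 days of differentiation, with compound present from day 0 and replenished at day 3. Primary hNPC spheres on laminin-coated plates, 37C; seven concentrations plus solvent control, fitted against DMSO.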

[5] = CCTE_Mundy_HCI_iCellGluta_NOG_NeuriteLength: CCTE's Neurite Outgrowth Assay in iCellGluta cells for Neurite Length, Mundy Lab (AID 2284318; active = hit-call score of the fitted dose curve at least 0.9, where 1 is the maximum)
Outline: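 Automated high-content imaging of betaIII-tubulin (Alexa Fluor-488) and Hoechst-stained cells gave neurite length, normalized to the DMSO baseline.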

[6] = test system: Brachyury (BRA) Protein Expression, Deisenroth Lab, TBXT (gene 6862); test: CCTE_Deisenroth_DEVTOX-GLR_legacy_Bra: (Legacy) CCTE's DevTox GLR-Endo Assay Evaluation of Brachyury (BRA) Protein Expression, Deisenroth Lab (AID 2284329)
Outline: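 Human pluripotent RUES2-GLR line was exposed twice during 48 h differentiation to a 10-point series, 1 nM - 200 uM. Fraction of Bra-positive cells was scored by imaging against pluripotent baseline and fitted after 0.2% DMSO subtraction.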

[7] = TAMU_PeakParms_SingleDonor1434_Asystole: Texas A&M University (TAMU) 1.5-hr Human Induced Pluripotent Stem Cell (iPSC)-derived Cardiomyocytes Calcium (Ca+2) Flux Assay for Cardiotoxicity: Asystole (quiescence of beating) (AID 2284328; active = hit-call score of the fitted dose curve at least 0.9, where 1 is the maximum)
Outline: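 Average Ca2+-flux peak frequency (beats/s) was recorded in single-donor iPSC-derived cardiomyocytes after 90 min exposure (0.2–100 uM final, 0.5% DMSO). Asystole POD set as EC95 against DMSO, no preprocessing.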

TTR (gene 7276) = test: CCTE_GLTED_hTTR_0.5uM: CCTE's human Transthyretin (hTTR) Inhibition Assay, with 0.5uM TTR, Great Lakes Toxicology and Ecology Division (GLTED) Lab (AID 2284320)
Outline: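 Cell-free displacement assay in which human TTR at 0.5 uM was incubated with test chemical for 2 h. Displacement of the ANSA probe was read by fluorescence at 380 nm excitation/475 nm emission. Loss of signal was fitted in the positive direction versus DMSO.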

## O=[N+]([O-])c1ccc(O)cc1C(F)(F)F
[1]
  outcome: inactive
[2]
  outcome: inactive
SRD5A2 (gene 6716)
  AC50: 50 µM (active)

## Oc1ccc2cc(SSc3ccc4cc(O)ccc4c3)ccc2c1
IYD (gene 389434)
  AC50: 56.9 µM (active)

## Nc1ccc(N)c2c1C(=O)c1ccccc1C2=O
IYD (gene 389434)
  outcome: inactive
[1]
  outcome: inactive
[2]
  AC50: 7.65 µM (active)
SRD5A2 (gene 6716)
  AC50: 2.08 µM (active)

## COCCOCCOCCO
[3]
  outcome: inactive
[4]
  outcome: inactive
[5]
  outcome: inactive

## CCc1cc(Cc2cc(CC)cc(C(C)(C)C)c2O)c(O)c(C(C)(C)C)c1
IYD (gene 389434)
  AC50: 102 µM (active)

## [O-]n1ccccc1=S.[O-]n1ccccc1=S.[Zn+2]
[1]
  outcome: inactive
[2]
  outcome: inactive
SRD5A2 (gene 6716)
  outcome: inactive

## CS(=O)(=O)OCCCCOS(C)(=O)=O
[6]
  outcome: inactive

## Cc1ccc(S(=O)(=O)Oc2ccc(N=Nc3ccc(-c4ccc(N=Nc5c(O)ccc6cc(S(=O)(=O)O)cc(S(=O)(=O)O)c56)c(C)c4)cc3C)cc2)cc1
IYD (gene 389434)
  AC50: 44.4 µM (active)
[1]
  outcome: inactive
[2]
  outcome: inactive
SRD5A2 (gene 6716)
  AC50: 11.9 µM (active)

## C[C@H]1O[C@@H](O[C@H]2[C@@H](O)C[C@H](O[C@H]3[C@@H](O)C[C@H](O[C@H]4CC[C@@]5(C)[C@H](CC[C@@H]6[C@@H]5C[C@@H](O)[C@]5(C)[C@@H](C7=CC(=O)OC7)CC[C@]65O)C4)O[C@@H]3C)O[C@@H]2C)C[C@H](O)[C@@H]1O
[1]
  outcome: inactive
[2]
  outcome: inactive
SRD5A2 (gene 6716)
  AC50: 0.354 µM (active)

## Nc1ccccc1[N+](=O)[O-]
[1]
  outcome: inactive
[2]
  outcome: inactive
SRD5A2 (gene 6716)
  AC50: 50 µM (active)

## COc1ccc(N=Nc2cc(C)c(N=Nc3ccc(S(=O)(=O)O)cc3)cc2OC)cc1
IYD (gene 389434)
  outcome: inactive
[1]
  AC50: 50 µM (active)
[2]
  AC50: 40.6 µM (active)
SRD5A2 (gene 6716)
  AC50: 87 µM (active)

## CCCCCCCCCCCCCC(=O)OCC(O)CO (centres undefined)
IYD (gene 389434)
  AC50: 100 µM (active)

## O=C(Nc1ccc2c(O)c(N=Nc3ccc(N=Nc4ccc(S(=O)(=O)O)cc4)cc3)c(S(=O)(=O)O)cc2c1)c1ccccc1
IYD (gene 389434)
  AC50: 91.3 µM (active)
[1]
  AC50: 9.98 µM (active)
[2]
  outcome: inactive
SRD5A2 (gene 6716)
  AC50: 11.6 µM (active)

## CC(C)NCC(O)COc1ccc(CC(N)=O)cc1 (centres undefined)
[7]
  outcome: inactive

## CC(CN=Cc1ccccc1O)N=Cc1ccccc1O (centres undefined)
[1]
  outcome: inactive
[2]
  outcome: inactive
SRD5A2 (gene 6716)
  outcome: inactive

## Cc1cc(S(=O)(=O)O)ccc1N=Nc1c(O)ccc2ccccc12
[1]
  AC50: 18.3 µM (active)
[2]
  outcome: inactive
SRD5A2 (gene 6716)
  AC50: 25 µM (active)

## CN(C)CCOC(C)(c1ccccc1)c1ccccn1 (centres undefined)
[3]
  outcome: inactive
[4]
  outcome: inactive
[5]
  outcome: inactive

## CC(C)CCCCCCCCCCCCCCC(=O)O
IYD (gene 389434)
  AC50: 40.8 µM (active)

## CCCCC(CC)COC(=O)c1ccc(O)cc1 (centres undefined)
IYD (gene 389434)
  AC50: 44.3 µM (active)

## Clc1ccc(C(c2ccccc2Cl)C(Cl)Cl)cc1 (centres undefined)
[1]
  outcome: inactive
[2]
  outcome: inactive
SRD5A2 (gene 6716)
  outcome: inactive

## CC(=O)O[C@H]1C[C@@H]2CC[C@@]1(C)C2(C)C
[1]
  outcome: inactive
[2]
  outcome: inactive
SRD5A2 (gene 6716)
  outcome: inactive

## COc1ccccc1N=Nc1c(S(=O)(=O)O)cc2cc(S(=O)(=O)O)cc(NC(C)=O)c2c1O
IYD (gene 389434)
  AC50: 94.8 µM (active)

## Oc1c(Cl)cc(Cl)c(Cl)c1Cc1c(O)c(Cl)cc(Cl)c1Cl
[3]
  AC50: 0.204 µM (active)
[4]
  AC50: 0.147 µM (active)
[7]
  AC50: 2.11 µM (active)

## N[C@@H](Cc1cc(I)c(Oc2cc(I)c(O)c(I)c2)c(I)c1)C(=O)O
TTR (gene 7276)
  AC50: 0.205 µM (active)

## C=CC(=O)OCCCC
[1]
  outcome: inactive
[2]
  outcome: inactive
SRD5A2 (gene 6716)
  outcome: inactive

## CCCCCCCCC=CCCCCCCCC1=NCCN1CCO
IYD (gene 389434)
  AC50: 66.2 µM (active)

## COCCc1ccc(OCC(O)CNC(C)C)cc1 (centres undefined)
[3]
  outcome: inactive
[4]
  outcome: inactive
[5]
  outcome: inactive

## Nc1ccc2cc(S(=O)(=O)O)cc(O)c2c1N=Nc1ccccc1C(F)(F)F
IYD (gene 389434)
  AC50: 100 µM (active)

## CCCCCCCCc1ccc(S(=O)(=O)O)cc1
IYD (gene 389434)
  AC50: 100 µM (active)

## CCCCCCCCCCCCCCN(CCO)CCO
IYD (gene 389434)
  AC50: 38.6 µM (active)
[1]
  AC50: 62.3 µM (active)
[2]
  AC50: 50 µM (active)
SRD5A2 (gene 6716)
  AC50: 77.7 µM (active)

## CCCCCCCC(=O)OCC(O)CO (centres undefined)
[1]
  outcome: inactive
[2]
  outcome: inactive
SRD5A2 (gene 6716)
  outcome: inactive
